Columns and labels:
CHO = assay: % viability of CHO cells (MTT); higher = less toxic; settings: 48 h
In short: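 For 48 h, attached CHO cells (10^6 cells/well, 200 µL, seeded the night before) were kept in fresh medium carrying compound at 2 or 20 µM. A colorimetric tetrazolium (MTT) assay then gave survival as percent viability versus untreated cells.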

HepG2-A16-CD81 = assay: % inhibition of HepG2 viability (CellTiter-Glo); higher = more toxic; settings: 5 µM
[1] = tested on: Plasmodium falciparum NF54 stage IV/V gametocytes; assay: % inhibition of gametocyte viability (PrestoBlue); higher = more inhibition; settings: 48 h
In short: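 Stage IV/V NF54 gametocytes at 2% gametocytaemia and 5% haematocrit (100 µL/well) were treated with compound at 1 or 5 µM and incubated for 48 h at 37 °C under stationary, hypoxic conditions. PrestoBlue (10 µL) was then added for 2 h, and fluorescence at 612 nm was read on 70 µL of transferred supernatant. Percent inhibition of gametocyte viability was normalised to vehicle and kill controls within one run.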

[2] = tested on: Plasmodium falciparum NF54 asexual blood stage; assay: % inhibition of asexual blood stage proliferation (pLDH); higher = more inhibition; settings: 72 h
In short: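 Plasmodium falciparum NF54 ring-stage cultures (1% haematocrit, 2% parasitaemia) were incubated with compound at 2 or 20 µM for 72 h at 37 °C under 4% CO2, 3% O2 and 93% N2. Survival was read at 620 nm with the parasite lactate dehydrogenase assay. Results were reported as percent inhibition of asexual proliferation relative to controls.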

[3] = tested on: Plasmodium falciparum NF54 stage IV/V gametocytes; assay: % inhibition of gametocyte viability (ATP bioluminescence); higher = more inhibition; settings: 24 h
In short: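 Stage IV/V NF54 gametocytes from density gradients (30,000 per well, 96-well plates) were incubated with compound at 1 or 5 µM for 24 h at 37 °C. A single run supplied percent inhibition of gametocyte viability, based on ATP measured with Promega BacTiter Glo and normalised to control wells.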

[4] = tested on: Plasmodium falciparum NF54 stage IV/V gametocytes; assay: % inhibition of gametocyte viability (luciferase reporter); higher = more inhibition; settings: 48 h
In short: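 Percent inhibition came from luminescence and was normalised to controls in a single run. Gametocytes (stage IV/V, NF54-Pfs16-GFP-Luc line, 2% gametocytaemia, 2% haematocrit) were treated with compound at 1 or 5 µM and incubated for 48 h at 37 °C without agitation under hypoxia. Readings used 30 µL lysate with 30 µL Promega luciferin substrate on a GloMax-Multi+ reader, integrating for 10 s.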

[5] = tested on: Plasmodium berghei ANKA liver stage in HepG2-A16-CD81; assay: % inhibition of liver stage parasite viability (luciferase); higher = more inhibition; settings: 5 µM; 48 h
Method: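 Single-concentration screen of the MMV Pandemic Response Box. P. falciparum NF54 asexual blood stages: pLDH assay, 72 h at 37 °C, 2 and 20 µM, n=2. Stage IV/V gametocytes (NF54): luciferase reporter (NF54-Pfs16-GFP-Luc, 48 h), ATP bioluminescence (24 h) and PrestoBlue (48 h) at 1 and 5 µM, n=1. P. berghei liver stage (luciferase in HepG2-A16-CD81, 48 h post infection) at 5 µM, n=4. All normalised to DMSO and kill controls as % inhibition.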
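Throughout, for % inhibition of HepG2 viability (CellTiter-Glo): HepG2-A16-CD81 hepatoma cells plated as in the liver-stage assay but without sporozoites, with DMSO wells as negative and 25 µM puromycin as positive control.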

Structure (SMILES) | % viability of CHO cells (CHO; 2 µM) | % viability of CHO cells (CHO; 20 µM) | % inhibition of HepG2 viability (HepG2-A16-CD81) | % inhibition of gametocyte viability ([1]; 1 µM) | % inhibition of gametocyte viability ([1]; 5 µM) | % inhibition of asexual blood stage proliferation ([2]; 2 µM) | % inhibition of asexual blood stage proliferation ([2]; 20 µM) | % inhibition of gametocyte viability ([3]; 1 µM) | % inhibition of gametocyte viability ([3]; 5 µM) | % inhibition of gametocyte viability ([4]; 1 µM) | % inhibition of gametocyte viability ([4]; 5 µM) | % inhibition of liver stage parasite viability [5]
O=C(NCCN1CCCCC1)c1cccc(C(F)(F)F)c1 | 96.7% | -13% | 1.19% | < 0% | < 0% | 16.9% | 78.6% | < 0% | 2.48% | 12.3% | < 0% | 20.2%
O=[N+]([O-])c1ccc2c(CCc3c[nH]c4ccccc34)c[nH]c2c1 | 101% | 143% | 0.942% | < 0% | 28% | 61.5% | 92.7% | < 0% | < 0% | < 0% | < 0% | -60.7%
Oc1ccc(NCc2ccccc2OCc2ccccc2)cc1 | 97.9% | 103% | -1.04% | < 0% | < 0% | 18.6% | 95% | < 0% | < 0% | < 0% | < 0% | 25.2%
Cn1cncc1[C@@](N)(c1ccc(Cl)cc1)c1ccc2c(c1)c(-c1cccc(Cl)c1)cc(=O)n2C | 94.8% | 47.9% | 31.9% | 21.7% | 31.8% | 51.2% | 75.9% | 15.7% | 16.3% | 0.69% | < 0% | 60.7%
C[Si]1(C)CCN(Cc2cc(-c3ccc(Cl)cc3)n(-c3ccc(Cl)cc3)n2)CC1 | 108% | 71.6% | 5.65% | 28.8% | 68.7% | 57% | 59.2% | 3.88% | 81% | 3.92% | 31.2% | 33.3%
COc1cc(NCc2ccc3nc(N)nc(N)c3c2C)cc(OC)c1OC | 109% | 47.7% | 17.2% | < 0% | < 0% | 40.8% | 88.6% | < 0% | < 0% | < 0% | < 0% | 69.1%
O=C(NN1C(=O)[C@@H]2C3C=CC([C@H]4C[C@@H]34)[C@@H]2C1=O)c1ccc(C(F)(F)F)cc1 | 97.4% | 120% | -2.51% | < 0% | < 0% | 4.37% | 23% | 1.06% | < 0% | < 0% | 4.75% | 26.8%
Cc1c(CN(C)C(=O)/C=C/c2cnc3c(c2)C(C)(C)C(=O)N3)oc2ccccc12 | 105% | 87.2% | 9.28% | < 0% | 9.55% | 13.1% | 78.8% | < 0% | < 0% | < 0% | 15.2% | 11.2%
O=C(O)c1ccccc1Sc1ncnc2sc3c(c12)CCC3 | 103% | 89.7% | 4.01% | 20% | 18.3% | -19.5% | -13.7% | 2.23% | < 0% | < 0% | < 0% | -30.6%
CCNC(=O)Nc1cc2c(-c3ccnc(C)c3)ccc(CNC(=O)OC)c2cn1 | 92.8% | 58.1% | 5.56% | < 0% | 27.4% | 0.638% | 33.7% | < 0% | < 0% | < 0% | 5.9% | 25.9%
O=S(=O)(Nc1ccc(O)cc1)c1cccc2cccnc12 | 91.3% | 104% | 0.07% | < 0% | < 0% | 28.2% | 52.4% | < 0% | < 0% | < 0% | < 0% | -2.62%
O=[N+]([O-])c1cn2c(n1)OC[C@@H](OCc1ccc(OC(F)(F)F)cc1)C2 | 92.7% | 84.4% | 10.7% | < 0% | < 0% | 0.354% | 10.1% | < 0% | < 0% | < 0% | 3.32% | 31.5%
CC[C@@H]1C(=O)OC[C@@H]1Cc1cncn1C | 111% | 110% | -1.73% | < 0% | < 0% | 5.57% | 14.4% | < 0% | < 0% | < 0% | 10.7% | -7.29%
CO[C@@]1(NC(=O)Cc2cccs2)C(=O)N2C(C(=O)O)=C(COC(N)=O)CS[C@@H]21 | 114% | 143% | -4.03% | 11.3% | 20.3% | 20% | 88.8% | 0.48% | < 0% | < 0% | 2.58% | 11.5%
NCc1ccc(S(N)(=O)=O)cc1 | 83.8% | 129% | 6.22% | 7.26% | 15.6% | 24% | 96.5% | < 0% | < 0% | < 0% | < 0% | 19.8%
O=c1oc2ccc(Br)cc2cc1CSc1ncc[nH]1 | 112% | 73.8% | 3.9% | 11.2% | 7.96% | -5.59% | 79% | 6.38% | 5.34% | 4.59% | < 0% | -13.1%
N[C@H](CCC(=O)N[C@@H](Cc1c[nH]c2ccccc12)C(=O)O)C(=O)O | 116% | 57.6% | -8.85% | < 0% | 3.44% | 28.8% | 43.7% | 4.77% | < 0% | 6.42% | < 0% | 21.3%
CC(=O)O[C@H]1C[C@@]2(C)[C@@H](C[C@@H](O)[C@H]3[C@@]4(C)CC[C@@H](O)[C@@H](C)[C@@H]4CC[C@@]32C)/C1=C(\CCC=C(C)C)C(=O)O | 108% | 97.1% | -0.207% | < 0% | 2% | 1.38% | 9.02% | < 0% | < 0% | < 0% | < 0% | 36.2%
O=C(c1nc2c(C(F)(F)F)cc(C3CC3)cn2c1Cl)N1CCN([C@H]2CC[C@H](O)CC2)C(=O)C1 | 100% | 116% | 0.895% | 28.7% | 6.18% | 14.7% | 46.1% | 10.1% | 1.45% | 3.76% | < 0% | 16.9%

From the supplement of paper PMC7801607
